# Most compounds without a hit are left out; they make up all but 3.9% or so of the library.
# Platelet DG rel = platelet dense granule release activity; human platelet-rich plasma, SFLLRN dense granule ATP release, luminescence; inhibition, %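 (compounds screened at 7.5 µM in platelet-rich plasma)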; 0.22% of 300,000 active;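 active = mean replicate score, as percent of positive control, at or above 50; inconclusive = mean below 50 but at least one replicate at or above 50; inactive = mean and every replicate below 50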
# WT yeast gro inh = growth inhibition of WT yeast, mitochondrial fusion screen; mitochondrial fusion phenotypic screen, WT strain; inhibition, % at 10 µM; 2.1% of 190,000 active; AID 1362; in the data active = inhibition above about 58%; tested in S. cerevisiae
# Rtt109 HAT inh = inhibitors of Candida albicans Rtt109/Vps75 histone acetyltransferase; purified Rtt109/Vps75, ThioGlo CoA-SH fluorescence, 4 h; inhibition, % at 34.9 µM; 0.16% of 330,000 active; AID 540336;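 active = inhibition of at least 50% in every replicate; inconclusive = best replicate reaches 50% inhibition but some replicates fall short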
# Target sequence (Q5AAJ8 whole entry, looked up): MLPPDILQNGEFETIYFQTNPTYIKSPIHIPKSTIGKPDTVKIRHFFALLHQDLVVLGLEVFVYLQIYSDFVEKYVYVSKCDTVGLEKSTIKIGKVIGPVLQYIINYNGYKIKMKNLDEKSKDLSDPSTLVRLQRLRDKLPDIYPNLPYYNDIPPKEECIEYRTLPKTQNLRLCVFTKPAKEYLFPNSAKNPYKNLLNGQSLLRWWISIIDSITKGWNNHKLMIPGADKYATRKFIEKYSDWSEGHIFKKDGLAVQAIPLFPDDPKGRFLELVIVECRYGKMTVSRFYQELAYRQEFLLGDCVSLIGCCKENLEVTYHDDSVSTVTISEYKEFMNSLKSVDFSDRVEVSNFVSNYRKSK
# TPT1 inh = blocks Candida albicans tRNA 2'-phosphotransferase; recombinant caTPT1, FP RNA substrate dephosphorylation; inhibition, % at 5 µM; 0.81% of 300,000 active; AID 1962;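 active = inhibition above the mean of all tested compounds plus 3 SD, set per screening campaign, cut at about 24% in these data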;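 also: plate controls were DMSO alone for no effect and ferristatin control at 100 nM for full effect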
# PHOSPHO1 block = blocks human PHOSPHO1 phosphatase activity | recombinant PHOSPHO1, absorbance phosphatase assay | inhibition, % at 13.3 µM | 1.1% of 290,000 active; in the data active = inhibition above about 60%
# Target sequence (Q8TCT1 whole entry, looked up): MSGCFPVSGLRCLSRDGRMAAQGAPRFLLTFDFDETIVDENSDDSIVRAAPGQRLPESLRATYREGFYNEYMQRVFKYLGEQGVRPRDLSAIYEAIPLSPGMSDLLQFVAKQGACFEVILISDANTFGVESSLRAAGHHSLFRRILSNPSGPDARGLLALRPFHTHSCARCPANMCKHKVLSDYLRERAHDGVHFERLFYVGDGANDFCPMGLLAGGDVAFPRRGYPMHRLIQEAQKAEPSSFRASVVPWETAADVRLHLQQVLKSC
# SKKanGAS inh = SKKanGAS growth inhibition | inhibition, % at 7.5 µM | 1.3% of 300,000 active | S. pyogenes SKKanGAS, kanamycin growth, BacTiter-Glo, 6 h | AID 1662;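 active = mean replicate score, as percent of positive control median, at least 50; inconclusive = mean below 50 but one replicate at or above 50; inactive = mean and every replicate below 50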;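 also: strain carries kanamycin resistance gene driven by streptokinase promoter and grows in 40 µg/ml kanamycin; loss of luminescence reflects streptokinase promoter inhibition or plain growth inhibition; 0% = median of DMSO wells and 100% = positive control at its reference dose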
# * = called active by the depositor; ? = inconclusive; nt = no result shown.
SMILES,Platelet DG rel,WT yeast gro inh,Rtt109 HAT inh,TPT1 inh,PHOSPHO1 block,SKKanGAS inh
CCOC(=O)C1(C)/C(=N/Nc2ccccc2Cl)C(=O)C(=O)N1c1ccccc1 (centres undefined),-1.9,33.5,0.0,-0.2,92.4*,4.6
CCCSc1cc(N2CCN(C)CC2)nc(-c2ccc(OC)cc2)n1,0.8,94.7*,11.2,-2.9,-2.1,15.0
CCN1CCN(c2ccc(S(=O)(=O)N3CCCCC3)cc2NC(=O)/C=C/c2ccc(Cl)cc2)CC1,nt,nt,12.7,nt,nt,nt
COc1cc(CCCN2CCNC[C@@H]2Cc2ccc(O)cc2)cc(OC)c1OC,1.8,nt,7.0,0.8,nt,-0.7
CCN(C(=O)CCNC(=O)Cn1cnc2ccccc2c1=O)c1ccccc1F,6.6,nt,-7.5,2.5,20.0,-0.8
ClC(Cl)(Cl)c1nc2ccccc2n2nncc12,-16.9,nt,-2.9,-1.3,26.1,-0.5
COc1ccc(C(=O)Nc2cccc(C)c2)cc1,56.3*,10.7,4.7,-3.2,-22.1,-2.0
CCOC(=O)c1c(-c2ccc(C)cc2)csc1/N=C/N(C)C,3.7,2.8,-2.5,1.8,11.4,0.4
COc1cc(OC)c(CN2CCC(CO)(CCOc3ccccc3)CC2)c(OC)c1,8.3,3.6,13.1,-3.2,64.2*,-0.8
NC(=O)COC(=O)C1CSC2(c3ccc(F)cc3)CCC(=O)N12 (centres undefined),-1.7,nt,1.2,-0.3,36.6,3.2
O=[N+]([O-])c1cccc(S(=O)(=O)N2CN(c3ccc(Br)cc3)c3nc4ccccc4nc32)c1,nt,nt,-7.9,nt,nt,nt
CCOc1ccc2noc3c2c1C(=O)c1ccccc1-3,0.7,14.9,-7.4,-92.0,61.9*,-1.3
CCOc1cccc(C2C(C(=O)c3ccc(C)o3)=C(O)C(=O)N2Cc2ccncc2)c1 (centres undefined),-8.6,1.0,-1.4,2.1,-36.3,4.1
Cc1cc(-c2c(C)[nH]n(-c3ccc(Cl)cc3)c2=O)n(-c2ccc(Cl)cc2)n1,-2.4,0.6,3.5,-1.2,33.9,100.6*
COc1ccccc1N1CCN(C(=O)N2CCOCC2)CC1,8.8,7.2,-4.4,0.3,7.3,-2.6
O=C(CCN=C1NS(=O)(=O)c2ccccc21)NCc1ccccc1F,nt,nt,2.4,nt,nt,nt
COc1ccc(N/C=C\C(=O)c2ccc(C)cc2)cc1OC,2.6,2.5,-5.3,2.1,17.9,3.2
O=C(N/N=C/c1c(O)ccc2ccccc12)c1ccc[n+](CCO)c1,-0.2,-11.5,11.1,10.1,24.4,1.2
COc1cccc(NC(=O)CN(C)C(C)C(=O)N2CCCC2)c1 (centres undefined),nt,nt,-4.9,nt,nt,nt
CCOC(=O)c1ccccc1NC(=O)Cc1ccc(OC)c(S(=O)(=O)N2CCOCC2)c1,nt,nt,-3.5,nt,nt,nt
Cc1c(C(=O)NCC2CCCO2)oc2ccc(Br)cc12 (centres undefined),-4.1,nt,-8.5,-0.8,nt,3.4
CCc1ccc(NC2=NCC(c3ccccc3)S2)cc1 (centres undefined),-12.0,74.9,-12.8,1.8,52.7,94.0*
O=C(O)CCSc1nc2ccc(Br)cc2[nH]1,-9.4,-0.9,0.5,-1.1,66.3*,-8.0
Cc1cc(C(=O)NNC(=O)Cc2ccc(Cl)c(Cl)c2)c(C)o1,nt,nt,1.4,nt,nt,nt
Cn1cnc([N+](=O)[O-])c1Sc1nc(N)nc2c1ncn2C1CC(O)C(CO)O1 (centres undefined),nt,nt,1.0,nt,nt,nt
SMILES,Platelet DG rel,WT yeast gro inh,Rtt109 HAT inh,TPT1 inh,PHOSPHO1 block,SKKanGAS inh
O=C(Nn1c(O)c(C=C2N=c3ccccc3=N2)sc1=S)c1ccccc1,3.1,0.8,6.8,7.3,85.8*,-4.8
COc1ccc(C(=O)Nc2cc(OC)nc(OC)n2)cc1,55.5*,-8.3,2.1,2.1,1.7,-1.7
CC1=CC(C)(C)NC(=S)N1c1ccc(C)cc1,-1.5,-12.6,4.6,-0.7,-3.5,0.3
S=C1SCN(Cc2ccccn2)CN1Cc1ccco1,-9.3,18.9,4.7,-1.9,94.5*,-4.2
CCCCC(=O)c1ccc(OC(=O)c2ccc([N+](=O)[O-])cc2)cc1,nt,nt,0.4,nt,nt,nt
C/C(=N\Nc1cc(C)nc(-c2ccccc2O)n1)c1ccccc1O,8.2,nt,-12.6,-2.5,-5.9,73.8*
COc1cc(/C=C2/CCCC(C(=O)C(F)(F)F)=C2O)ccc1O,-3.6,nt,10.4,18.8,-122.8,-8.9
CNC(=O)c1nn(-c2ccc(Cl)cc2)ccc1=O,12.1,98.4*,-4.7,-6.2,13.6,-4.4
Clc1ccc(-c2nn3c(C4COc5ccccc5O4)nnc3s2)cc1 (centres undefined),-2.8,9.0,-3.7,0.7,92.1*,20.7
O=C(Nn1c(O)c(C=C2N=c3ccccc3=N2)sc1=S)c1cccc(Cl)c1,1.1,-9.6,0.6,7.7,86.0*,4.4
Cc1[nH]c(=O)c(C#N)c(C)c1CSc1ncccn1,49.7*,nt,-9.2,-3.7,nt,-2.6
COC(=O)c1ccccc1NC(=S)N(C)C,9.7,nt,-0.4,-1.0,-5.3,4.9
Cc1cc(N/N=C/c2ccccc2O)nc(-c2ccccc2O)n1,-18.8,68.6*,3.6,-0.4,-5.8,60.4*
CCOC(=O)c1cnc(SCC(=O)Nc2sc(C)c(C)c2C#N)nc1N,-0.3,-24.2,1.5,-0.5,92.3*,10.6
CCOC(=O)CSc1nc2ccc(N)cc2s1,?,-14.3,4.7,0.5,82.7*,2.2
COc1ccc(/C=N/NC(=O)c2ccoc2C)cc1COc1c(C)cccc1C,1.5,87.7*,1.8,1.7,-3.5,18.6
COc1ccc(-c2cc3ncnc(Cl)c3s2)cc1,14.2,nt,-3.6,13.4,27.0,54.1*
COc1ccc(C2C(C(=O)OCC(=O)N3CCCCC3)CCC(=O)N2c2ccc(OC)cc2)cc1 (centres undefined),10.3,1.9,-2.4,-1.8,67.5*,-0.5
CC(/C=N/n1c(-c2cccnc2)n[nH]c1=S)=C\c1ccco1,-10.0,nt,-8.2,-3.0,-146.9,29.6
CCCCCCCCn1c(N2CCN(c3cccc(Cl)c3)CC2)nc2c1c(=O)[nH]c(=O)n2C,-3.1,-12.1,-5.8,-1.1,-7.4,4.5
COc1ccccc1NC(=O)COC(=O)c1ccc(N2CCCC2=O)cc1,nt,nt,-13.7,nt,nt,nt
COCCN(C(=S)Nc1cc(C)cc(C)c1)C(C)c1ccco1 (centres undefined),1.4,60.6*,-11.8,-0.5,-0.6,-5.5
Cc1oc(-c2ccccc2F)nc1CS(=O)(=O)CC(=O)NCc1ccccc1Cl,1.6,nt,-3.2,-1.8,12.3,4.2
C/C(CCc1ccc2c(c1)OCO2)=N\NC(=S)NC(C)C,1.3,59.1*,-0.8,-0.6,35.9,3.8
O=c1c2ccccc2c(C=NCc2ccccn2)c(O)n1-c1ccccc1,-1.8,-2.2,-1.5,-0.7,7.1,-1.0
COc1ccc(CNCC(O)(c2ccc(Cl)cc2)c2ccc(Cl)cc2)cc1,-2.4,-4.6,6.0,-4.2,1.0,59.2*
CCC(C(=O)OCC(=O)Nc1ccc(SC(F)F)cc1)c1ccccc1 (centres undefined),-8.8,73.0*,nt,nt,6.6,-3.3
